# Reference: ChEMBL document CHEMBL4513216, “Probing the Open Global Health Chemical Diversity Library for Multistage-Active Starting Points for Next-Generation Antimalarials” (ACS Infect Dis, 2020)
# Hit rate of the full screen: of about 68,000 compounds, about 2,700 (4%) showed an effect of 50% or more. The entries come from a sample that favours strong results as a whole.
# Tested on: Plasmodium berghei
# Test: Screen against P. berghei liver stage (PbLuc), transformed with Luciferase, at 2uM
# Format: functional, HepG2
# Settings: tested at 2 uM
row,Structure (SMILES),INHIBITION [%]
1,Cc1ccccc1[C@@H]1CN(CCCS(=O)(=O)N(C)C)C[C@H]1C(=O)O,52.3
2,COCCN1CCC2(CCN(c3ncccn3)CC2)C1=O,0.2
3,CNc1cncc(C2CCN(C(=O)c3cnco3)CC2)n1,56.93
4,NC(=O)NCC(=O)N1CCC(c2cc(-c3ccccc3Cl)n[nH]2)CC1,39.65
5,CCC(C)NC(=O)c1cc(S(=O)(=O)N(C)C)c(C)s1 (configuration not stated),25.9
6,Cc1cnc(CN(Cc2ccc(C#N)cc2F)C2CCN(C)C2)o1 (configuration not stated),60.84
7,Cc1ncoc1C(=O)N1CC[C@@]2(C[C@H](NS(C)(=O)=O)CCO2)C1,-43.98
8,CCc1nnc(CNC(=O)CCN2CCN(c3cccc(C)c3)CC2)s1,-27.19
9,N#Cc1cccc(N2CC3(CCN(C(=O)c4ccncc4)C3)CC2=O)c1 (configuration not stated),53.77
10,CS(=O)(=O)CCC(=O)Nc1cc(F)ccc1OCC1CCCO1 (configuration not stated),6.31
11,OCCOCc1n[nH]c2c1CN(Cc1ccccn1)C2,2.69
12,COc1ccc(CN2CC[C@H]3[C@H]2CC(=O)N3Cc2cccc(C)n2)cc1,3.55
13,COc1ccnc(N2CCC3(CC2)[C@H](O)C[C@@H]3OCCN(C)C)n1,-2.96
14,CC(C)C(c1cccnc1)N(C)C(=O)Cc1ccc(O)cc1 (configuration not stated),39.44
15,CC1=Nc2c(c(=O)[nH]n2C(C)C)C(c2ccccc2)S1 (configuration not stated),18.37
16,CSCC[C@@H](CO)n1ccnc1-c1nccn1C,17.37
17,O=C([C@H]1CC[C@@H]2[C@@H](CCN2Cc2nccs2)O1)N1CCOCC1,77.07
18,c1cnnc(N2CCCC2CNCc2ccsc2)c1 (configuration not stated),54.85
19,Cc1nn(C)c(Cl)c1C1CCCN1C(=O)c1csnn1 (configuration not stated),75.98
20,CCOC(=O)N1CCC(NC(C)Cc2cc(C)n[nH]2)CC1 (configuration not stated),-0.88
21,CCc1nc(C2CCCN(C(=O)c3cccc(C(N)=O)c3)C2)no1 (configuration not stated),-12.41
22,CC(=O)N1CCN(Cc2csc(-c3cnn(C)c3)n2)CC1,-6.3
23,CN(C)C(=O)N1C[C@H]2CN(Cc3cccc(F)c3)C(=O)[C@H]2C1,18.8
24,Cc1ccccc1-c1noc(C2CC(C(C)C)=NO2)n1 (configuration not stated),-10.37
25,COc1ccc(CN(Cc2cc(C)no2)C2CC2)cc1,-16.88
26,Cc1cc(N2CCC(O)(CN(C)C(=O)CCN)C2)c2cnccc2n1 (configuration not stated),-17.65

row,Structure (SMILES),INHIBITION [%]
1,COc1ccnc(N2CCN(C(=O)c3csnn3)CC2)n1,36.66
2,CC(C)c1nc(CCn2cncn2)n(-c2ccc3c(c2)OCCO3)n1,-39.01
3,COCCN1CCc2ncnc(NC(C)C)c2CC1,3.6
4,Cc1nsc(N2CCN(C(=O)Nc3ccc4[nH]ccc4c3)CC2)n1,57.75
5,O=C(OC1CCC1)c1ncccc1C(F)(F)F,46.63
6,Cc1cccc2nc(C(=O)N3CCCC[C@]4(C)NC(=O)CCC[C@H]34)cn12,29.06
7,CCOC(=O)Cn1c(=O)nc(N)c2c(-c3ccc(OC)cc3)csc21,69.62
8,c1cnn(C[C@@H]2C[C@@H]3CN(CC4CC4)CC[C@@H]3N2c2nccs2)c1,-11.68
9,CC(=O)Nc1cccc(CN2CCCC2C(=O)Nc2nccs2)c1 (configuration not stated),-4.48
10,CC(=O)N(C)Cc1cccc(NC(=O)c2cnn(C)c2C)c1,-7.28
11,Cc1nc(-c2ccoc2)n(CC(=O)N(C)CC(C)C)c1C,64.82
12,CCn1ccnc1CNCC1CCCN1c1cccnn1 (configuration not stated),39.92
13,Cc1ccsc1CN(C)C(=O)Cn1nc(-c2ccc(F)cc2)oc1=O,51.99
14,O=C(NCCN1CCOCC1)c1cnc(Cc2ccc(F)cc2)s1,-42.16
15,Cc1cnn(CC2CCCCN2CC(=O)Nc2nncs2)c1 (configuration not stated),23.65
16,COc1ccc(CNC(C)c2ccc3[nH]c(=O)[nH]c3c2)cc1 (configuration not stated),3.9
17,CNc1[nH]nc(N)c1C(=O)Nc1ccc(OC)cc1,52.21
18,CN(C(=O)COCc1ccccc1)C1CCN(CC2CCOC2)CC1 (configuration not stated),-11.88
19,CSCCC(Nc1nc(C)cc(C)n1)C(=O)NCC1CCOCC1 (configuration not stated),0.62
20,CC(Cn1cccn1)NC(=O)c1ccsc1 (configuration not stated),-18.04
21,Cc1ccc(NC(=O)C2CSCN2C(=O)c2cccnc2)c(C)c1 (configuration not stated),-0.12
22,CCc1nc(CCNC(=O)Nc2ccc(C(=O)NC)cc2)cs1,-58.5
23,COc1ccc(-n2nnnc2C(C)(C)Nc2ccc(C)cc2C)cc1,57
24,O=C(CC1CC1)N(Cc1cccnc1)CC1CCN(C2CCCC2)CC1,-53.72
25,CC(C)n1cnc2c(-c3cccnc3)nc(C3CCNCC3)cc21,-17.24
26,CO[C@H]1COCCN(C(=O)c2cc(C)oc2C(F)(F)F)C1,35.89

row,Structure (SMILES),INHIBITION [%]
1,COc1ccccc1C1CNCCN1C(=O)c1ccc(F)cc1 (configuration not stated),-20.28
2,CC(=O)c1ccc(-c2cnn(CC(=O)Nc3cc(C)nn3C)c2)nc1,36.09
3,Cn1c(C2CC2)nc2c1CCN(CCOc1ccc(C#N)cc1)C2,55.52
4,CC1=Nc2c(c(=O)[nH]n2C(C)C)C(c2cccs2)S1 (configuration not stated),63.91
5,Cc1occc1C(=O)N1CC[C@@H](N2CCOCC2)[C@@H]1Cc1ccccc1,-23.67
6,Cc1cc(N2CCCC2c2nc(C)cc(CCC(=O)O)n2)ncn1 (configuration not stated),27.81
7,O=C(Cn1cnnn1)NCC1(O)CCCc2ccccc21 (configuration not stated),-4.62
8,CC(C)(C)c1cnc(CN2CCCCC2Cn2cccn2)o1 (configuration not stated),-23.94
9,O=C(COCC1CC1)Nc1ncccc1O,25.23
10,O=C1CC(c2ccncc2)C2(CCN(Cc3ccc(F)cc3)CC2)N1 (configuration not stated),6.03
11,CC(C)N(CC(N)=O)CC(=O)NCCc1c(F)cccc1F,37.18
12,c1csc(CN2CCCN(c3ccc(Cn4ccnc4)cn3)CC2)c1,17.61
13,CCc1nccn1CC(=O)N1C[C@@H]2CC[C@H]1CN(c1ncccn1)C2,-54.76
14,Cc1ccc(OCC(C)NS(C)(=O)=O)cc1C (configuration not stated),52.85
15,Cc1cc(C(=O)N2CC[C@H]3C[C@H](c4ccncn4)O[C@@H]3C2)c(C)[nH]1,-16.33
16,O=C1NC2(CCN(Cc3ccc(F)cc3)CC2)CC1c1ccncc1 (configuration not stated),-26.22
17,CN1CCOC[C@H]1c1nc(-c2cccnc2)c[nH]1,5.77
18,Cn1nc(C2CCCN(Cc3ccc(F)c(F)c3)C2)c2nccnc21 (configuration not stated),38.65
19,O=C1NC[C@@]2(C(=O)O)CN(Cc3cccc(CN4CCOCC4)c3)C[C@@H]12,34.46
20,CC(C)N1CCc2c(CN(C)Cc3ccco3)cncc2C1,16.48
21,COC[C@]1(O)CCN(Cc2cnc(N(C)C)nc2)CC1(C)C,10.24
22,COc1ccc(-c2nnc(SC(C)C(N)=O)[nH]2)c(OC)c1 (configuration not stated),-61.3
23,O=C(CC1CCCC1)N1CCN(c2ccc(-n3cncn3)nn2)CC1,59.76
24,CC(C)CS(=O)(=O)N1C[C@@H]2C[C@H](C(=O)NCc3ccccc3)[C@H](C1)O2,75.33
25,CC(C)NC(=O)[C@H]1C[C@H]2OCC[C@H]2N(Cc2ccc3ccccc3n2)C1,55.8
26,CCN1C(=O)CCC12CCCN(Cc1nccs1)CC2 (configuration not stated),-23.02

row,Structure (SMILES),INHIBITION [%]
1,CN1CC(=O)N(c2cnn(C)c2)CC12CCN(C(=O)c1ccsc1)C2 (configuration not stated),-6.94
2,Cc1cc(N2CCC3(CCC(=O)N(CCCO)C3)CC2)nc(N(C)C)n1,57.75
3,CSCC(=O)N(C)Cc1ccc(N(C)C)cc1,-20.68
4,Cc1nc(-c2ccncc2)ncc1C(C)NC(=O)CN1CCCC1=O (configuration not stated),28.62
5,COC(=O)c1cnc(/C=C/c2ccc(C(=O)O)cc2)s1,23.45
6,O=C(Cc1ccccc1)NCCNCc1cccc(O)c1,31.57
7,Cc1cc(CN2CCC(C3Nc4ccccc4S(=O)(=O)N3)CC2)oc1C (configuration not stated),22.81
8,CCN(C(=O)CN1CCC(c2n[nH]c(C3CC3)n2)CC1)C1CC1,38.67
9,COCC1CC2(CCN(C(=O)c3oc4ccccc4c3C)CC2)CO1 (configuration not stated),5.15
10,CN(Cc1ccccc1F)Cc1cc2c(cc1Br)OCCO2,12.68
11,Cn1ncc2c(=O)[nH]c(CN3CCCC3CC(C)(C)C)nc21 (configuration not stated),70.27
12,O=S(=O)(NCCCn1cncn1)c1ccc2c(c1)CCCC2,-5.74
13,O=C(CCn1ccccc1=O)N1CCCC(COc2ccc(F)cc2)C1 (configuration not stated),8.25
14,CCS(=O)(=O)N1C[C@H](c2nc(C)no2)C[C@H]2OCC[C@H]21,63.23
15,c1ccc(C[C@H]2CN(Cc3nccs3)CC[C@@H]2OCC2CC2)cc1,41.79
16,CN(Cc1ccco1)[C@@H]1CN(Cc2ccc(F)cc2)[C@@H]2CCCO[C@H]12,-12.36
17,O=C(c1ccon1)N1CCCCC1c1nc2cc(F)ccc2[nH]1 (configuration not stated),14.79
18,Cc1cnn(CCNCc2nc(CNC(=O)c3ccccc3)no2)c1,47.23
19,CN(C)c1ccc(C(=O)N2CCCC(n3cccn3)C2)nn1 (configuration not stated),37.68
20,Cn1nc(C2CC2)c2c1NC(=O)CC2c1ccc(CN2CCCCC2)s1 (configuration not stated),22.63
21,CC(C)Cc1nc(CO)n(-c2ccc3c(c2)OCCO3)n1,31.8
22,Cc1ccc(-c2cn[nH]c2C2CCCN(c3ncccn3)C2)cc1 (configuration not stated),-16.71
23,CC(=O)N1CCc2ccc(NC(=O)c3cn(C)nn3)cc2C1,29.65
24,Nc1nc2c(c(N3CCCC(OCc4ccccn4)C3)n1)CCNCC2 (configuration not stated),-24.7
